# Cycloheximide cs = counter-screen hit for Shiga toxin inhibitors, cycloheximide | cell reporter, cycloheximide protein synthesis inhibition counterscreen | max response, % | hit rate 12% among 300,000; in the data active = max response mostly above about 13%, no sharp cut-off; inactive = mostly below about 14%; note: read at 38.3 µM for the half of the compounds with a filed dose; 0% is about no effect
# Shiga toxin inh = inhibitors of Shiga toxin in Vero cells; Vero cells, Shiga toxin protein synthesis inhibition reporter; inhibition, % at 38.7 µM; hit rate 9.2% among 290,000; in the data active = inhibition mostly above about 28%, no sharp cut-off; inactive = mostly below about 43%; note: 0% is about no effect
# NS1 function inh = blocks influenza NS1 protein function; Potency, µM (highest dose often 46.1 µM), for the others: at the highest dose activity, positive = more growth; hit rate 0.4% among 270,000; AID 2326; note: potency is the fitted concentration of half-maximal effect; actives are rising curves; nearly all actives have a fitted effect of over 50% in size
#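 In this qHTS, NS1 from influenza A is expressed in budding yeast, where it slows growth. Cells are switched from glucose to 2% galactose medium (pH 6.0, -URA), treated with compound, and growth recovery is read at OD600.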
# SARS PLP yeast = SARS-CoV PLP inhibition in yeast | S. cerevisiae expressing SARS-CoV PLpro, growth rescue | AID 485353 | hit rate 0.19% among 330,000 | Potency, µM (series often up to 32.9 µM), for the others: at the highest dose activity, positive = growth rescue, hits mostly activators; note: potency is the fitted concentration of half-maximal effect; 0% is about no effect; nearly all actives have a fitted effect of over 55% in size
# Starred values were filed as active, the others as inactive; ? = inconclusive; · = no result given; + = active, no number. Hits are enriched below; roughly 12% of the tested compounds scored in any of these assays. Unless noted, calls come from the whole dose curve.
SMILES,Cycloheximide cs,Shiga toxin inh,NS1 function inh,SARS PLP yeast
O=C(N1CCCC1)N1CCN(c2ncnc3c(-c4ccc(Cl)cc4)nsc23)CC1,34*,97*,3%,2%
O=C(CCc1nnc(CCCCc2ccccc2)o1)NCCn1cccn1,-1,-19,1%,0%
COc1ccc(OCc2cc(C(=O)N(C)C3CCOC3)no2)c(Cl)c1 (configuration not stated),27*,43,-18%,-4%
CCc1ccc2[nH]c(=O)c(CN(Cc3ccc(F)cc3)C(c3nnnn3CCN3CCOCC3)C(C)C)cc2c1 (configuration not stated),43*,28*,18%,2%
CCN1CCN(C(=O)C(Cc2ccccc2)NC(=O)c2ccc(Cl)c(S(=O)(=O)N(C)C)c2)CC1 (configuration not stated),·,·,·,-2%
NC(=O)c1ccc2nc(-c3ccc(Oc4ccc(Cl)cc4)cc3)[nH]c2c1,16,45*,·,·
O=C(NCCc1ccc2c(c1)OCCO2)c1ccc(F)cc1,34*,55,-16%,3%
O=c1c2cc(NC(=S)NCc3ccccn3)ccc2nc2n1CCCCC2,7,-5,-4%,2%
Fc1cccc2sc(N3CCCC3)nc12,43*,89*,-6%,0%
COc1ccc2cc(C(=O)C3CCCN(C(=O)c4ccnn4C)C3)ccc2c1 (configuration not stated),18,39*,-7%,0%
O=C(CSc1nnc(SCc2ccccc2)s1)N/N=C/c1ccc(Cl)cc1Cl,-3,-8,-7%,5%
Cc1ccccc1OCCNC(=O)CNC(=O)c1ccccc1O,-2,5,-6%,1%
O=C(NCc1ccco1)C1CCCN1C(=O)Nc1ccccc1Cl (configuration not stated),5,7,1%,0%
O=C(O)C1CCCCC1C(=O)Nc1ccc2c(c1)OCCO2 (configuration not stated),34*,102*,0%,3%
CN(Cc1ccccc1)C(=O)CC(=O)N(C)Cc1ccccc1,27*,52*,5%,22%
CC(=O)N1c2ccc(S(=O)(=O)N3CCC(C(=O)NCCc4ccc(Cl)cc4)CC3)cc2CC1C (configuration not stated),-1,3,11%,-1%
CCCCCCCCCCSc1n[nH]c(NC(C)=O)n1,-1,-7,-3%,-2%
C/C(CC(=O)Nc1cccc(Br)c1)=N\NC(=O)c1ccc(O)cc1O,31*,65*,1%,11%
Cc1[nH]c(C)c(S(=O)(=O)N2CCN(c3ccccc3F)CC2)c1C(=O)N1CCCCC1,12,-3,7%,1%
O=C(N/N=C/C1C(c2ccccc2)C1(Cl)Cl)c1cccc(Cl)c1 (configuration not stated),40*,49*,-32%,7%
N#CC(C(=S)Nc1ccccc1)c1nc2ccccc2[nH]1 (configuration not stated),19*,25,6%,-2%
N/C(=N\NC(=O)Nc1ccc(Cl)cc1)c1ccccn1,39*,88*,0%,0%
CN1/C(=C\C=Nc2ccc3ccccc3c2)C(C)(C)c2ccccc21,47*,53,-18%,-32%
OCCC1CN(Cc2cccn2-c2cccnc2)CCN1C1CCCC1 (configuration not stated),8,34,2%,5%
O=C(c1cccc(C(F)(F)F)c1)C1CCCN(C(=O)CCc2cnccn2)C1 (configuration not stated),2,7,4%,0%
SMILES,Cycloheximide cs,Shiga toxin inh,NS1 function inh,SARS PLP yeast
Cc1ccc2[nH]c3c(=O)n(CC(=O)N4CCN(C)CC4)ncc3c2c1,1,-9,1%,·
Cc1cc(C)c2c(N)c(C(=O)c3ccc(Cl)cc3)sc2n1,5,26,-6%,23%
O=C(CCN1C(=O)c2ccccc2C1=O)Nc1ccc(-c2nc3ccccc3s2)cc1,33*,110*,-2%,24%
O=C(CSCc1ccccc1Cl)NN1C(=O)c2ccccc2C1=O,-2,-13,-25%,-9%
CN(C)c1ccc(/C=N/NC(=O)c2ccc3c(c2)OCO3)cc1,39*,91*,-11%,-3%
FC(F)Sc1ccc(NC(=S)NC2CCCCC2)cc1,31*,114,-141%,-16%
CCN1CCN(Cc2ccc(NC(=O)Nc3ccccc3)cc2)CC1,46*,+,-15%,-4%
Cc1ccccc1C(=O)NC(C(=O)Nc1nc2c(s1)CCCC2)C(C)C (configuration not stated),17*,31*,?,?
Cc1ccccc1C(=O)Nc1nnc(SCC(=O)NC2CC2)s1,30*,64*,-10%,0%
NC12NC(=O)C3(O)C4C5CC(C6C5C3C61)C42 (configuration not stated),3,14,?,0%
CCCC(=O)Nc1ccc(-c2nc3cc(C)ccc3o2)cc1,31*,70*,-70%,-5%
CCOc1ccc(S(=O)(=O)Nc2ccc3c(c2)OCO3)c2cccnc12,23*,19,?,-5%
CCOc1ccc(N(CC(=O)NCc2ccc(F)cc2)C(=O)c2ccco2)cc1,14,28,4%,0%
Cc1cc(-c2nnc3n2N=C(c2ccccc2)CS3)n[nH]1,2,-2,1%,0%
COc1ccc(NC(=O)Nc2cc(C)ccc2OC(F)F)c(OC)c1,-2,1,-36%,-1%
COc1ccc(CC(=O)N/N=C(/C)c2ccco2)cc1,1,-7,-1%,1%
COc1ccc(NCc2nc3ccccc3n2CCOc2ccc(C)cc2)cc1,28*,47*,?,-122%
O=C(Nc1ccc(F)c(Cl)c1)c1cncs1,4,-2,1%,-4%
COc1cc2cnc(-c3cccnc3)cc2cc1OC,·,·,·,7%
CC1CCCCC1NC(=O)c1ccc(S(=O)(=O)NCc2ccco2)cc1 (configuration not stated),40*,62*,4%,-4%
CSc1cccc(NC(=O)N2CCc3ccc(NC(=O)c4ccccn4)cc3C2)c1,18*,77*,5%,-8%
CC(C)NC1=C(Cl)C(=O)c2ccccc2C1=O,21*,43,-85%,24%
COc1ccc(NC(=O)c2cc(C)no2)cc1,36*,72*,1%,0%
O=C(NC1CCCC1)c1cc2c(=O)n3ccccc3nc2s1,·,·,·,0%
O=C(O)CCC(=O)N1N=C(c2ccccc2)CC1c1ccc2nccnc2c1 (configuration not stated),7,-7,1%,10%
SMILES,Cycloheximide cs,Shiga toxin inh,NS1 function inh,SARS PLP yeast
CCCCOc1ccc(CSc2ncn[nH]2)cc1,26*,61,-70%,-4%
CCS(=O)(=O)/N=C(\N)c1ccccc1,30*,22,2%,6%
Cc1nc2nc(NCc3cccs3)nn2c(C)c1Cl,9,-4,-70%,18%
COc1cccc(C2NC(=O)NC(C)=C2C(=O)OCC2CCCCC2)c1 (configuration not stated),-2,20,26%,17%
CC(C)OCCCn1c(SCC(=O)N2CCc3ccccc32)nc2ccccc2c1=O,-3,-1,-8%,0%
Cc1cc(C)c2nc(SCC(=O)N3CC(=O)Nc4ccccc43)c(C#N)cc2c1,-2,-8,11%,22%
O=C(CN1C(=O)C2C3C=CC(C3)C2C1=O)NCCc1ccccc1 (configuration not stated),15*,10,-4%,3%
Cc1nnc(SCC2=C(C(=O)O)N3C(=O)C(NC(=O)C(C)n4nc(C(F)(F)F)cc4C)C3SC2)s1 (configuration not stated),15,-16,·,-1%
COc1cccc(C2=NOC(C(=O)N3CCC4(CC3)OCCO4)C2)c1 (configuration not stated),52*,97*,0%,-6%
c1ccc(Nc2c(-c3ccco3)nc3ccccn23)cc1,16,-2,-13%,-14%

# Compound activity deposited in PubChem BioAssay by National Center for Advancing Translational Sciences (NCATS).
